From PubChem BioAssay
TcdB GH inh: TcdB glycohydrolase inhibition; inhibition, % at 9.99 µM; 0.24% of 350,000 active; TcdB glycohydrolase enzymatic assay, plate reader; P18177; AID 652162; in the data active means inhibition above about 10%
BioA inh: BioA (M. tuberculosis) enzyme inhibition. 0.096% of 360,000 active. inhibition, % at 9.99 µM. purified M. tuberculosis BioA enzyme, plate reader; in the data active means inhibition above about 40%; inconclusive means no clear call, values can overlap the other calls
FadD28 FP inh: inhibitors of Mycobacterium tuberculosis FadD28 bisubstrate binding; FadD28 bisubstrate probe binding, fluorescence polarization; inhibition, % at 12.5 µM; 0.22% of 360,000 active; AID 588549; in the data active means inhibition above about 8.5%, passing the limit was not always enough; inconclusive means no clear call, values can overlap the other calls
PrP 5UTR inh: inhibition of PrP 5' UTR reporter expression; inhibition, % (no concentration beside the values); cell-based PrP 5' UTR mRNA reporter, plate reader; AID 488862; 0.35% of 340,000 active; in the data active means inhibition above about 52%; further: 0 = median of the neutral control wells
PfHsp40 yeast: rescue of PfHsp40-mediated yeast toxicity; AID 504582; 0.68% of 340,000 active; growth rescue, % at 12.5 µM; S. cerevisiae expressing PfHsp40, growth rescue, ATP luminescence; in the data active means growth rescue above about 28%, passing the limit was not always enough; inconclusive means no clear call, values can overlap the other calls;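 further: yeast W303a lacking pdr1 and pdr3 grown in galactose medium; growth measured after three days at 30 °C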
PrP 5UTR single: prion 5' UTR mRNA inhibition, cherry-pick retest; shares compounds with PrP 5UTR inh; cell-based prion protein 5' UTR reporter, plate reader; inhibition, % at 2.5 µM; 48% of 1,100 active; in the data active means inhibition above about 54%; inconclusive means no clear call, values can overlap the other calls
* hit, by the source's call; u = inconclusive; x = not tested or not shown; ! = not active in a repeat. Most compounds without a hit are left out; they make up all but 1.1% or so of the library.

SMILES	TcdB GH inh	BioA inh	FadD28 FP inh	PrP 5UTR inh	PfHsp40 yeast	PrP 5UTR single
CN(Cc1ccccc1)C(=O)c1ccc(NC(=O)Cc2ccc(NC(=O)C3CCCN(C(=O)C4CC4)C3)cc2)cc1 (centres undefined)	-1	-1	-1	86*	2	-11
S=C(NCCc1ccc(Cl)cc1)NC1CCCC1	0	x	-2	-38	17	x
CO[C@@H]1CN(C)C(=O)c2cc(NC(=O)C3CC3)ccc2OC[C@@H](C)N(C(=O)c2cnccn2)C[C@H]1C	0	3	x	x	x	x
CCc1ccc(/C=C2\SC(=S)N(CCCC(=O)Nc3ccccn3)C2=O)cc1	x	x	0	57*	1	55*
C=CCN=C1NN=C(c2cc(C)n(CC=C)c2C)CS1	1	x	-2	83*	0	79*
C[C@H]1CCC/C=C/[C@@H]2C[C@H](O)C[C@H]2[C@@H](O)/C=C/C(=O)O1	-1	x	0	86*	-1	91*
CC(=O)n1cc([C@@H]2C=C(C(=O)N3CCCCCCC3)O[C@H](OCCCCO)C2)c2ccccc21	1	0	x	x	x	x
COc1cc(C2(c3ccc(O)c(OC)c3)C(=O)N(C)c3ccc(Br)cc32)ccc1O	-2	x	1	-20	2	x
COc1ccc(C(O)(C(C)C)C(CN2CCOCC2)c2ccc(Cl)cc2)cc1 (centres undefined)	0	0	-5	18	0	x
O=C(CSc1nnc(NC(=O)c2c(F)cccc2F)s1)Nc1ccccc1F	3	-1	-1	-20	-1	x
CO[C@H]1CN(C)C(=O)c2ccc(NC(=O)NC(C)C)cc2OC[C@@H](C)N(C)C[C@@H]1C	0	-3	x	x	x	x
Cc1ccc(C(=O)NCCCn2ccnc2)o1	x	0	1	73*	-2	-11
CCOc1ccc(N(CC(=O)N2CCc3ccccc32)S(=O)(=O)c2c(C)noc2C)cc1	0	0	-2	79*	0	9
COc1cccc(C(NC(C)=O)c2ccc3cccnc3c2O)c1 (centres undefined)	-9	1	-1	31	u	x
CCc1cc(=O)oc2cc(OC(C)C(=O)NCCCn3ccnc3)ccc12 (centres undefined)	2	-1	-5	-4	0	x
C#CC(c1ccccc1)(c1ccccc1)n1ccnc1	1	x	-6	x	x	x
Cc1ccc(NC(=O)CCN2C(=O)NC3(CCCC3)C2=O)cc1	5	0	-1	-3	-1	x
COc1cccc(OCc2cc(C(=O)N3CCC(c4ccncc4)CC3)no2)c1	-2	2	-1	-3	-1	x
Cc1cc(C)c(C#N)c(SCc2nnc(-c3ccccc3)o2)n1	1	-1	0	68*	1	67*
COc1ccc2nc(NCCNC(=S)NCCCN3CCOCC3)c(C#N)cc2c1	3	x	-2	78*	0	u
CN(Cc1ccccc1)C(=O)COC(=O)c1cncc(Br)c1	1	x	-2	72*	-1	-14
C[C@H](CO)N1C[C@H](C)[C@H](CN(C)C(=O)Nc2cccc3ccccc23)OCCCC[C@H](C)Oc2ccc(NC(=O)c3ccncc3)cc2C1=O	1	-1	x	x	x	x
O=c1c2ccccc2cnn1CCOc1ccccc1	x	1	-1	71*	-2	70*
CO[C@@H]1CN(C)C(=O)c2cc(NS(=O)(=O)c3ccccc3)ccc2OC[C@H](C)N(C(=O)NC(C)C)C[C@H]1C	-2	-2	x	x	x	x
C[C@@H]1CN([C@@H](C)CO)C(=O)c2cc(N(C)C)ccc2O[C@@H](C)CCCCO[C@@H]1CN(C)Cc1ccccc1	-24	-1	x	x	x	x
SMILES	TcdB GH inh	BioA inh	FadD28 FP inh	PrP 5UTR inh	PfHsp40 yeast	PrP 5UTR single
O=C(Cc1ccccn1)N[C@H]1CC[C@H](CCNC(=O)c2cc(Cl)cc(Cl)c2)O[C@@H]1CO	-1	3	x	x	x	x
CN1CCc2c(c3ccccc3n2Cc2ccccc2)C1	-7	1	-4	58*!	0	-6
CCN1/C(=C\c2ccc3cc(C)ccc3[n+]2CC)Sc2cc(C)c(C)cc21	-4	2	1	24	-4	x
COC(=O)Cc1c(O)ccn(Cc2ccc(OC)c(OC)c2)c1=O	0	2	1	63*	-1	-8
COc1cccc(CNC(=O)COC(=O)c2cc([N+](=O)[O-])ccc2N2CCCC2)c1	-1	-3	-5	84*	1	1
CC(C)(C)[C@@H]1C=C(C(=O)NCc2nc3ccccc3[nH]2)O[C@H](OCc2ccc(CO)cc2)C1	0	x	x	x	x	x
O=C1c2ccccc2NC(c2ccco2)N1O (centres undefined)	x	-2	-2	-25	0	x
COc1cc(NC(=O)Cn2nnc(-c3ccncc3)n2)cc(OC)c1	2	2	-4	-13	-1	x
COc1ccc(S(=O)(=O)N(C)C[C@@H]2Oc3ccc(NS(=O)(=O)c4ccc(C)cc4)cc3CC(=O)N([C@@H](C)CO)C[C@H]2C)cc1	x	-2	x	x	x	x
CC1=Nc2cc(C(=O)NCc3ccco3)ccc2Sc2ccc(C)cc21	x	-3	0	61*	-1	88*
Cc1ccc(NC(=O)O/N=C/c2c(C)nn(C(C)(C)C)c2C)cc1Cl	0	10	0	88*	7	87*
N#C[C@@H]1N[C@@H](CO)[C@@H]1c1ccccc1	0	1	x	x	x	x
C[C@H]1CN([C@@H](C)CO)C(=O)Cc2cc(NC(=O)Nc3cccc4ccccc34)ccc2O[C@H]1CN(C)Cc1ccc(C(F)(F)F)cc1	0	0	x	x	x	x
O=C1C=C(Nc2cccc3cccnc23)c2ccccc2C1=O	0	-3	5	64*	-1	-36
COc1ccccc1-c1nnc(SCC(=O)NC2CCCCC2)o1	1	-1	0	76*	2	-4
CN(C)c1ccc(C(=S)Nc2ccccc2)cc1	-1	x	0	22	0	x
CC(=O)c1ccc(N2CCN(C(=O)c3ccco3)CC2)c(F)c1	x	21	-3	-50	1	x
Cc1ccc(NC(=O)C2CCCN(S(=O)(=O)c3cnc[nH]3)C2)c(Br)c1 (centres undefined)	1	0	-3	73*	0	-1
Cc1ccc(C(=O)Nc2ccc3c(c2)OCCO3)c(C)c1	4	1	1	71*	-2	u
Cc1ccc(-c2cn3nc(C)c(C)nc3n2)cc1	x	-1	-1	67*	-1	65*
O=C(CCCN1C(=O)/C(=C\c2ccco2)SC1=S)Nc1ccc2ccccc2c1	0	x	-1	-39	-1	x
CCOc1ccc(NC(=O)CN(C)C(=O)C2CCCC2)cc1OCC	-2	x	-2	83*	1	-13
